Compound activity from PubChem.
Only a selection was taken, and hits are over-represented in it overall.
HT1080 IDH1KD tx: kills HT-1080 cells with IDH1 knockdown; AID 686971; 360,000 compounds, 2% hits; HT-1080 IDH1 knockdown viability, ATP luminescence, 48 h; Potency, µM (top dose mostly 46.1 µM), for the others: at the highest dose activity, negative = toxicity, most hits filed as cytotoxic;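 note: potency is the fitted concentration of half-maximal effect; 0% = DMSO wells and -100% = cell-free medium wells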
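IDH1KD HT-1080 cells, 750/well, RPMI + 5% FBS; compound pinned after 2 h settling; 48 h, 37 °C; CellTiter-Glo luminescence; % activity normalised to DMSO and no-cell wells; curves fitted, classed by r2 and efficacy.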
HT1080NT lethal: kills 2HG-producing HT-1080-NT fibrosarcoma cells. HT-1080-NT fibrosarcoma viability, CellTiter-Glo ATP luminescence, 48 h. Potency, µM (top dose mostly 46.1 µM), for the others: top-dose activity, negative = less viability, hits mostly cytotoxic. AID 686970. 360,000 compounds, 1.6% hits;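 note: NT is the 2HG producing partner of a matched IDH1 knockdown line; potency is the fitted concentration of half-maximal effect; 0% = DMSO-treated cells and -100% = media-only wells without cells; nearly all actives have a fitted effect of over 55% in size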
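750 cells/well, RPMI + 5% FBS; 2 h settle, compound pin-transfer, 48 h at 37 degrees C. CellTiter-Glo 10 min RT, luminescence. Normalized to DMSO and media-only wells.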
DT40 TDP1 CPT: growth inhibition of DT40 Tdp1-/-;hTDP1 cells with camptothecin (screen for TDP1 inhibitors); chicken DT40 Tdp1-/-;hTDP1 cells + 20 nM CPT, ATP luminescence, 48 h; Potency, µM (top dose mostly 46.2 µM), without a hit: top-dose activity change, negative = growth inhibition, usual class: inhibitors; 420,000 compounds, 12% hits; AID 686979; note: potency is the fitted concentration of half-maximal effect; nearly all actives have a fitted effect of over 55% in size
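Chicken DT40 Tdp1-/- cells stably complemented with human TDP1 were seeded at 400 cells/well in medium containing 20 nM camptothecin, exposed to pin-transferred compounds, and grown at 37 °C for at least 48 hr. Viability was read as ATP luminescence.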
IL-1B inflam inh: inflammasome signaling inhibition, IL-1 beta readout. THP-1 LPS/ATP IL-1B secretion, AlphaLISA, 16 h; hits give low values. activity change, % at 57.5 µM. 360,000 compounds, 4.7% hits; in the data active = activity change below about -50%; inconclusive = mostly about -30% to -49%
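Secreted IL-1B measured by AlphaLISA bead assay after 16 h compound exposure of THP-1 cells; compounds (final up to 57.5 uM) added 1 h before LPS (250 ng/mL) and ATP (1.25 mM) stimulation; lower signal means less secretion.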
ALOX12 inh: inhibitors of human 12S-lipoxygenase ALOX12; Potency, µM (top dose mostly 108 µM), without a hit: at the highest dose activity change, negative = inhibition, actives largely listed as inhibitors; purified 12hLO, xylenol orange hydroperoxide absorbance; 580,000 compounds, 1.1% hits; AID 1671190; note: potency is the fitted concentration of half-maximal effect
Target sequence (P18054 whole entry, looked up): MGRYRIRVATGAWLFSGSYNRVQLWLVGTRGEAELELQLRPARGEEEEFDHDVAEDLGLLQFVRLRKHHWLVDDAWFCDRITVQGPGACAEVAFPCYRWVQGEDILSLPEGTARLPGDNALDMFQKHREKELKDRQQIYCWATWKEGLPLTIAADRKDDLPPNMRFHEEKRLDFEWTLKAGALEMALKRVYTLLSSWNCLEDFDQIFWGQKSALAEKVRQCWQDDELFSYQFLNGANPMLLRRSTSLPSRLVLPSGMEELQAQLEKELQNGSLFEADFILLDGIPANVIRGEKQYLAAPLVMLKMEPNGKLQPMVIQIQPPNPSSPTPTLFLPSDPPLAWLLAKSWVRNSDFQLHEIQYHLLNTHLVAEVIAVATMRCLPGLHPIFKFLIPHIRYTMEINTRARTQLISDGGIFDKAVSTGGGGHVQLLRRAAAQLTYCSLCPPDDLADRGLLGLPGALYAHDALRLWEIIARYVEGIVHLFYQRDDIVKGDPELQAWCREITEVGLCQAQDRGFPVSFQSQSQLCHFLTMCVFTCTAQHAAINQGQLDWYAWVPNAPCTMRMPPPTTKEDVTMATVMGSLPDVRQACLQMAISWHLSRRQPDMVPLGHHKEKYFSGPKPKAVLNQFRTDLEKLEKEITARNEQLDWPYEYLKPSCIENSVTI
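Purified human 12hLO at 150 nM in 25 mM Hepes, 0.01% Triton X-100, pH 7.0, preincubated 15 min at room temperature with compound. Reaction started with 40 uM arachidonic acid, 30 min at room temperature. Hydroperoxide measured by Fe-xylenol orange, 573/405 nm absorbance ratio.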
TDP1 cell noCPT: qHTS for Inhibitors of human tyrosyl-DNA phosphodiesterase 1 (TDP1): qHTS in cells in absence of CPT; Potency, µM (titrated, usually from 46.2 µM), for the others: at the highest dose activity change, negative = growth inhibition, actives largely listed as inhibitors; AID 686978, 2013; DT40 Tdp1-/- hTDP1 cells, no CPT, ATP luminescence, 48 h; 420,000 compounds, 15% hits; note: potency is the fitted concentration of half-maximal effect; nearly all actives have a fitted effect of over 55% in size
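Compound effects on proliferation are scored in DT40 Tdp1-/-;hTDP1 cells in the absence of CPT. ATP levels (CellTiter-Glo luminescence) are recorded after a ≥48 hr, 37 °C incubation.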
Numbers without * were called inactive; i = inactive; ? = inconclusive; / = not tested or not shown; ! = not confirmed by another sample; [ ] = another dose, or the depositor's remark. Unless noted, calls come from the whole dose curve; as a rule, active = well fitted curve in the direction sought with a large enough effect; inconclusive = small, poorly fitted or top-dose-only effect, or another doubt; inactive = no such curve, though single readings can be large; an effect the other way counts as inactive or inconclusive. Unless noted, % is set by controls: 0 for no effect and ±100 for the full control effect.

SMILES | HT1080 IDH1KD tx | HT1080NT lethal | DT40 TDP1 CPT | IL-1B inflam inh | ALOX12 inh | TDP1 cell noCPT
COc1cc(C=CC(=O)OCC=Cc2ccc3c(c2)OCO3)cc(OC)c1OC | -2% | 0% | ? | -9 | 3% | ?
Cc1c(C)c2c(c(C)c1O)CCC(C)(CCCC(C)CCCC(C)CCCC(C)C)O2 (centres undefined) | / | / | -3% | / | / | -1%
COc1ccccc1CNC(=O)Nn1cnc2ccccc21 | / | / | / | / | 7% | /
COc1c(C)cc(C(=O)C2CCCN(Cc3c(C)n(C)n(-c4ccccc4)c3=O)C2)cc1C (centres undefined) | 1% | -1% | -28% | 20 | -13% | -28%
CC(=O)N1CCCc2cc(S(=O)(=O)N3CCC(C(=O)NCc4ccc(N(C)C)cc4)CC3)ccc21 | / | / | ? | / | 15% | ?
COc1ccccc1-n1[nH]c(C)c(Cc2ccccc2Cl)c1=O | / | / | / | / | 5% | /
O=C(CSc1nncc(=O)[nH]1)NCc1ccccc1 | ? | 25% | 21µM* | 6 | ? | ?
CN1CCN(c2ncc3nc(-c4cc(F)cc(F)c4)c(=O)n(Cc4cccs4)c3n2)CC1 | / | / | 3% | / | 18µM* | -11%
CCCCCOc1ccc(C(=O)C(c2ccccc2)N2CCOCC2)cc1 (centres undefined) | -24% | -11% | 21µM* | ? | ? | ?
CCCCCC(=O)Nc1nc(C)c(-c2csc(Nc3ccccc3OC)n2)s1 | -11% | -7% | 23µM* | -8 | -29% | 18µM*
CCOCCSc1nc2c(c(=O)n(C)c(=O)n2C)n1Cc1ccccc1Cl | / | / | / | / | 11% | /
COc1ccc2nc(NC(=O)CSC3=NCCS3)sc2c1 | ? | -25% | ? | -58* | 329% | ?
COC1OC(COC(=O)c2ccccc2)C(OC(=O)c2ccccc2)C1OC(=O)c1ccccc1 (centres undefined) | 14% | 12% | ? | -16 | 5% | ?
O=C(NC(=S)Nc1ccc(N2CCOCC2)cc1)c1ccc(Cl)cc1 | 8% | 13% | -14% | 15 | -10% | -9%
CC(=O)NS(=O)(=O)c1ccc(N=c2ssc3c2-c2ccc(C)cc2NC3(C)C)cc1 | -19% | -6% | -28% | 10 | 16µM* | ?
CCN(CC)CCOc1nnc(-c2ccc(C)cc2)c2ccccc12 | -8% | -7% | ? | -57* | 0% | 15µM*
COCCOCc1nc(C2CCCCN2C(=O)Nc2ccc(OC)c(F)c2)no1 (centres undefined) | / | / | / | / | 16% | /
Cc1cc(C)cc(-n2nnnc2SCC(=O)Nc2cccc(NC(=O)c3ccco3)c2)c1 | -25% | -4% | ? | -52* | -20% | ?
COc1ccccc1-c1nnc2n1C(C(=O)NCc1ccc(F)cc1)CC2 (centres undefined) | / | / | / | / | 0%[6.33 µM] | /
Cc1ccc(S(=O)(=O)Cc2ccc(C(=O)NCCc3ccc(Cl)cc3)o2)cc1 | / | / | 16µM* | / | ? | 29µM*
C=CCn1c(O)c(C2=c3ccccc3=NC2=O)c2ccccc21 | 21µM* | 23µM* | ? | 0 | -14% | 4.1µM*
O=C(NCc1ccccc1Cl)c1ccccc1NC(=O)c1nsc2ccccc12 | / | / | ? | / | -13% | 16µM*
Cc1cc(C)c(S(=O)(=O)Nc2ccccc2-c2ccccc2)c(C)c1 | -20% | -2% | ? | i | -16% | 21µM*
Cc1ccc(-c2noc(-c3cccnc3NC(C)c3ccccc3)n2)cc1 (centres undefined) | / | / | / | / | -4% | /
COc1cccc(CNC2(Cc3cc(C(C)(C)O)on3)COC2)c1 | / | / | / | / | 12%[176 µM] | /
SMILES | HT1080 IDH1KD tx | HT1080NT lethal | DT40 TDP1 CPT | IL-1B inflam inh | ALOX12 inh | TDP1 cell noCPT
CCOC(=O)C(NC(=O)c1cccc(C(F)(F)F)c1)(OCc1ccccc1)C(F)(F)F (centres undefined) | / | / | / | / | 32% | /
Cc1ncc(Cl)c(C(=O)N2CCCn3nc(CO)cc3C2)n1 | / | / | / | / | 64% | /
COC(=O)c1ccc2nc(NC(=O)C(C)(C)C)sc2c1 | ? | 18µM* | ? | 0 | 3% | ?
COC(=O)CCNC(=O)c1cc(-c2cccs2)nc2ccccc12 | / | / | / | / | -3% | /
COCCOC(=O)c1[nH]c2c(c1C)C(=O)CC(c1ccc(OC)c(OC)c1)C2 (centres undefined) | 2% | 1% | ? | -14 | 13% | -28%
CC1=C(/C=C/C(C)=C/C=C/C(C)=C/C=C/C=C(C)/C=C/C=C(C)/C=C/C2=C(C)C(=O)CCC2(C)C)C(C)(C)CCC1=O | / | / | -13% | / | / | -19%
CN1C[C@@H](NC(=O)Nc2ccccc2)C[C@H]1c1nc(-c2ccccc2)no1 | / | / | / | / | 28µM* | /
O=C(O)C1CCCN(S(=O)(=O)c2cccs2)C1 (centres undefined) | 12% | 2% | 3% | -1 | 9% | -1%
O=C(c1cccc2c1CCN2C(=O)C1CC1)N1CCCCC1 | / | / | / | / | 21% | /
CCOc1ccc(NC(=O)Cn2sc3nc(C)cc(C)c3c2=O)cc1 | 12% | 21% | 2.1µM* | -89* | / | 2.6µM*
Cc1ccc2cc(CCC(=O)NCc3cccs3)c(=O)[nH]c2c1 | / | / | / | / | 23% | /
CCOC(=O)N1CCN(C(=O)c2ccc(Cl)c(S(=O)(=O)Nc3ccccc3)c2)CC1 | -8% | -1% | -19% | -1 | 0% | -29%
CNC(=O)c1noc([C@@H]2CC(F)(F)CN2C(=O)c2cccc(C)c2)n1 | / | / | / | / | 37% | /
CCn1cc(S(=O)(=O)N2C[C@H]3CN(CCO)C[C@@]3(C(=O)O)C2)cn1 | / | / | / | / | 14% | /
O=C(c1ccc2nc[nH]c2c1)N1CCN(c2cccc(C(F)(F)F)c2)CC1 | -7% | 7% | ? | i | 361% | 16µM*
O=C(Cn1nc2c(cc1=O)CCCC2)NCCc1ccco1 | / | / | / | / | 7% | /
